# Shown are actives, neighbours in structure and some others; about 21% of the full set was active somewhere.
# Shiga toxin inh = inhibitors of Shiga toxin in Vero cells. Vero cells, Shiga toxin protein synthesis inhibition reporter. inhibition, % at 38.7 µM. 9.2% of 290,000 active; in the data active means inhibition mostly above about 28%, no sharp cut-off; inactive means mostly below about 43%
# NS1 function inh = inhibitors of influenza NS1 protein function; 0.4% of 270,000 active; Potency, µM (highest dose often 46.1 µM); calls by dose curve; further: actives are rising curves; nearly all actives have a fitted effect of over 50% in size
#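 OD600 was taken as the measure of yeast growth restored by compound in an NS1-expressing S. cerevisiae strain. Cells had been washed out of glucose medium and diluted 1:100 into galactose -URA medium, pH 6.0.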
# Pf growth 48h = P. falciparum growth inhibition at 48 hours (one generation); Potency, µM (top dose mostly 28.7 µM), usual class: inhibitors; AID 504832; 5.9% of 310,000 active; P. falciparum luciferase growth in erythrocytes, 48 h
#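 In quantitative HTS format, infected erythrocytes bearing luciferase-reporter parasites were treated for a single generation at 37 C. Luminescence after adding detection reagent served as the growth measure.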
# Cycloheximide cs = affects cycloheximide protein synthesis inhibition readout, counter-screen | cell reporter, cycloheximide protein synthesis inhibition counterscreen | max response, % | 12% of 300,000 active; in the data active means max response mostly above about 13%, no sharp cut-off; inactive means mostly below about 14%; further: read at 38.3 µM for the half of the compounds with a filed dose
# Pf growth 96h = P. falciparum growth inhibition at 96 hour, primary screen for plastid delayed-death inhibitors; P. falciparum luciferase reporter growth, 96 h; Potency, µM (series often up to 28.7 µM), actives largely listed as inhibitors; 6.9% of 320,000 active; AID 504834
#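 Erythrocytes infected with luciferase-expressing P. falciparum were dispensed at 2% hematocrit and 0.05% parasitemia (final), then incubated with compounds 96 hours at 37 C in 5% CO2. Luminescence after detection reagent addition reported growth.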
# Numbers stand for hits; i = inactive; ? = inconclusive; nt = no result given. Unless noted, the call rests on the fitted dose curve; in most records, active means well fitted inhibition curve with a large enough effect; inconclusive means small, poorly fitted or top-dose-only effect, or another doubt; inactive means no such curve, though single readings can be large or run the other way.
SMILES,Shiga toxin inh,NS1 function inh,Pf growth 48h,Cycloheximide cs,Pf growth 96h
CCCS(=O)(=O)N1CCC(C(=O)N2CCCC2)CC1,i,i,i,i,11.7µM
CCc1c(C(=O)Nc2cc(C)cc(C)c2)[nH]c(C)c1C(C)=O,i,i,nt,i,i
Cc1ccccc1NC(=O)c1ccco1,nt,i,i,i,?
CCCCN(CCCNc1ncnc2nc[nH]c12)c1ccccc1,i,i,?,i,12µM
ClCc1cc2ccccc2nc1Cl,i,i,?,i,i
COc1ccc(Nc2nc(N)nc(CSC(=S)N3CCN(c4ccccc4)CC3)n2)cc1,i,i,?,i,11.7µM
COc1ccc(CN=Cc2c(O)[nH]c3ccccc23)cc1,25,nt,i,27,i
CC1CN(c2ncc(/C=N/NC(=O)c3ccccc3O)s2)CC(C)O1 (centres undefined),i,nt,?,i,?
CC(=O)NC12CC3CC(C1)CC(C(=O)N1CCN(S(=O)(=O)c4ccc(Cl)s4)CC1)(C3)C2,i,i,?,i,?
Cc1cccc2cc(CN(Cc3ccc(F)cc3)Cc3nnnn3C3CCCC3)c(=O)[nH]c12,i,i,i,i,i
COc1ccccc1C(C)NC(=O)Cc1ccc(S(=O)(=O)N2CCOCC2)s1 (centres undefined),nt,nt,?,nt,i
O=S(=O)(Nc1ccc(OC(F)F)cc1)c1ccc(-c2ccon2)s1,i,i,i,i,i
S=C(c1ccc(-c2ccc(Br)cc2)o1)N1CCOCC1,92,i,i,51,i
CSc1cccc(NS(=O)(=O)c2ccc3c(c2)oc(=O)n3C)c1,i,i,nt,i,11.7µM
COc1ccc(-c2cc(C(=O)NCCCn3ccnc3)no2)cc1OC,i,i,i,i,nt
O=C(Cc1cccs1)Nc1ccccc1C(=O)O,i,?,i,20.9,i
COc1ccc2nc(C)cc(SCC(=O)N/N=C/c3c(OC)ccc4ccccc34)c2c1,i,i,i,i,i
NNc1nc(N)c2c(n1)-c1ccccc1CC21CCCC1,i,i,10.4µM,i,1.65µM
CCN(CC)S(=O)(=O)c1cccc(C(=O)N/N=C/c2c(C)nn(-c3ccccc3)c2Cl)c1,i,i,?,i,i
NC(N)=N/N=C\c1ccc(C2CCNCC2)cc1,nt,i,nt,nt,nt
COCCNC(=O)Cn1ccc2cc(S(=O)(=O)N3CCCCCC3)ccc21,i,i,i,i,?
CC(=O)NCCC(=O)N1CCc2c([nH]c3ccccc23)C1c1cccc(Cl)c1 (centres undefined),i,i,i,i,i
Cc1ccc(S(=O)(=O)N2CCC(C(=O)N3CCC3)CC2)cc1,67.2,i,i,45.1,?
C1CCC(C(CC2CCCCN2)C2CCCCC2)CC1 (centres undefined),i,i,3.7µM,i,4.15µM
Cc1ccccc1S(=O)(=O)Cc1ccc(C(=O)NCCN(Cc2ccccc2)C(C)C)o1,i,i,5.22µM,i,i
SMILES,Shiga toxin inh,NS1 function inh,Pf growth 48h,Cycloheximide cs,Pf growth 96h
Cn1c(=O)oc2cc(S(=O)(=O)NCCN3CCc4ccccc4C3)ccc21,i,i,i,i,8.28µM
Cc1ccc(C(=O)NC2CC2)cc1S(=O)(=O)N1CCOCC1,nt,nt,?,nt,i
COc1ccc(/C=N/Nc2cc(C)nc3ccc(OC)cc23)c(OC)c1,i,i,?,i,?
c1ccc(CCNc2ncnc3nc[nH]c23)cc1,45,i,i,38,i
CCc1cc(C(=O)Nc2ccccc2)cs1,106.0,i,i,40.7,i
CC(C)Oc1ccc(CCN)cc1Cl,i,i,i,i,i
CC(C)N(C(=O)Cc1ccccc1[N+](=O)[O-])C(C)C,i,i,i,i,i
Cc1ccc(-n2nnc(-c3cnc4ccccc4c3)n2)cc1,i,i,i,57.4,i
CCCOC(=O)CSc1nc(N2CCOCC2)c2c(c1C#N)CC(C)(C)OC2,i,i,?,i,1.85µM
CN(C)C1CCN(CCCOc2ccc(-c3ccc(C#N)cc3)cc2)C1 (centres undefined),i,nt,nt,31,nt
S=C(S)N1CCCC1,nt,i,10µM,nt,?
Cc1cc(C(=O)NN)c2cc(Br)ccc2n1,i,i,nt,i,?
COCC(=O)Nc1ccc(S(=O)(=O)Nc2cc(C)nc(C)n2)cc1,i,i,nt,i,i
Cc1cccc(N2CCN(C(=O)CCS(=O)(=O)c3ccc4c(c3)NC(=O)CO4)CC2)c1C,i,i,i,i,i
O=C(Nc1cccc(C(F)(F)F)c1)c1c(O)c2ccccc2[nH]c1=O,i,i,i,i,14.7µM
O=C(CCS(=O)(=O)c1ccc(Cl)cc1)NCCN1C(=O)S/C(=C\c2ccccc2F)C1=O,67,i,i,34,i
COc1ccc(/C=N/NC(=O)C(=O)NCc2cccnc2)cc1,i,nt,i,i,i
CCCc1[nH]n(-c2ccc([N+](=O)[O-])cc2)c(=O)c1C=NCCCn1ccnc1,i,i,13µM,i,i
Cc1cccc(Nc2ncccc2C(=O)O)c1C,i,i,i,i,i
O=C(Cc1ccccc1[N+](=O)[O-])NCc1ccc(Cl)cc1,i,i,i,33,i
Cc1ccc(N2C(=O)NC(=O)/C(=C\c3ccsc3)C2=O)cc1C,i,i,i,i,7.38µM
O=C(NCc1cccs1)C(=O)NCC(c1ccco1)N1CCN(c2ccccc2F)CC1 (centres undefined),i,nt,i,i,?
Cn1c(=O)c2[nH]c(CS(=O)(=O)Cc3nc4c([nH]3)c(=O)n(C)c(=O)n4C)nc2n(C)c1=O,nt,i,nt,nt,nt
Cc1ccc2nc(-c3ccccc3)oc(=O)c2c1,i,i,i,i,?
Cc1nnc(N/N=C/c2cccc(C(F)(F)F)c2)n1N,i,i,i,i,14.7µM
SMILES,Shiga toxin inh,NS1 function inh,Pf growth 48h,Cycloheximide cs,Pf growth 96h
O=C(Cn1cc(S(=O)(=O)Cc2ccccc2F)c2ccccc21)N1CCOCC1,i,i,i,i,i
CC1CCCCN1C(=O)Cn1cnc2cc([N+](=O)[O-])ccc2c1=O (centres undefined),i,nt,i,i,i
COc1ccccc1/C=C(/CC(=O)NCc1ccc2c(c1)OCO2)c1nc2ccccc2s1,67,i,i,20,?
O=C(Nc1ccccc1N1CCCC1)c1ccc(Cl)c(S(=O)(=O)N2CCOCC2)c1,nt,nt,11.7µM,nt,8.28µM
CC1Cc2ccccc2N1C(=O)CSc1nc2ccccc2s1 (centres undefined),40.8,i,i,24.5,?
Cc1nc(CN2CCCCC2)c(O)c(=O)[nH]1,nt,i,nt,nt,nt
Cc1ccc(S(=O)(=O)N2CCC(C(=O)NCCc3ccccc3)CC2)cc1,i,i,nt,i,i
CCC1=C(OC(=O)N(CC)CC)N2C(=O)OC(=NCC(=O)OC)[C@]2(C)[C@H]2C1=CC[C@H]1C(=O)N(CC)C(=O)[C@H]12,i,i,i,i,i
